This is a sample that favours compounds with a hit; in the whole collection about 1.8% have one here.
Exocytosis inh = blocks lytic granule exocytosis; TALL-104 LAMP-1 surface exposure, flow cytometry; cells stimulated with thapsigargin and PMA; inhibition, % at 10 µM; 0.66% of 360,000 active; AID 651702;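 active = inhibition above about 55%, limit read from the data; inconclusive = no clear call, values can overlap the other calls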
Myeloid diff MLP = promotes myeloid progenitor differentiation; ER-HoxA9 myeloid progenitors, lysozyme-GFP differentiation, flow cytometry; 1% of 360,000 active; calls only at 10 µM;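 active = normalized GFP-positive differentiation at or above the plate's own cutoff, the solvent-only control mean plus 3 SD; inconclusive = no clear call, values can overlap the other calls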;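 also: cells exposed to compound for four days before flow analysis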
ABCB6 inh MLPCN = human ABCB6 transporter inhibition; Q9NP58; K562-ABCB6 porphyrin accumulation, flow cytometry, 1 h; hits give low values; fluorescence ratio to DMSO, % at 10 µM; 0.19% of 360,000 active;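 active = fluorescence ratio to DMSO below 75%, the collection mean minus 3 SD; inconclusive = too few cells collected in the well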;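 also: signal is porphyrin accumulated inside mitochondria; lower ratio means ABCB6 inhibition with less porphyrin fluorescence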
Target sequence (Q9NP58 whole entry, looked up): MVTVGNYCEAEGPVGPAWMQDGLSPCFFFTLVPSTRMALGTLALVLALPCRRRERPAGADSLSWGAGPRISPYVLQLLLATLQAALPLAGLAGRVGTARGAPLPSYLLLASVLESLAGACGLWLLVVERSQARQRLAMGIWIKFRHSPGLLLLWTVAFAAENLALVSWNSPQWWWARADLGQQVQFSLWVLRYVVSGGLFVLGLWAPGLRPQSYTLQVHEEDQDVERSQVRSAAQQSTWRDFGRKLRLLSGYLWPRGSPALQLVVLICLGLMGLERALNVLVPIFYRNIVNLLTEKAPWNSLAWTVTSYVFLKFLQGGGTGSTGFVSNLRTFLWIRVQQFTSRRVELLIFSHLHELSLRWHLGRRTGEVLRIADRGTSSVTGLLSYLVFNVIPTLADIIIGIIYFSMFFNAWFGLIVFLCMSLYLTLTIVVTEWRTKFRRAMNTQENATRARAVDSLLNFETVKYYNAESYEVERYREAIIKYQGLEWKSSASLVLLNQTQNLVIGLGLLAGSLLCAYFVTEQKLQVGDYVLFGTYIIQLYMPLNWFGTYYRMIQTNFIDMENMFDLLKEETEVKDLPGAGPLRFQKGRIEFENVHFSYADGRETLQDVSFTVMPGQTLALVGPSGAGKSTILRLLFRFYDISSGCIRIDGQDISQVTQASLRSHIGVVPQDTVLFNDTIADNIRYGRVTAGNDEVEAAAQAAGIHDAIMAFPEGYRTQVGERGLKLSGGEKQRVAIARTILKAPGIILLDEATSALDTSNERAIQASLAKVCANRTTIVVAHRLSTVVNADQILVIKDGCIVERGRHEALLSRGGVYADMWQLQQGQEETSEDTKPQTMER
Myeloid diff = promotes myeloid progenitor differentiation. calls only. ER-HoxA9 myeloid progenitors, GFP/Mac1 double-positive flow. 2% of 2,300 active. AID 651706. shares compounds with Myeloid diff MLP;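 active = share of green or green-and-red cells above 9 and 9% in run 1 or 4 and 3% in run 2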
GFP autofluor = counter-screen for myeloid differentiation promoters: compound fluorescence. shares compounds with Myeloid diff MLP. 7.4% of 2,300 active. ER-HoxA9 myeloid progenitors, no estrogen, GFP autofluorescence flow cytometry; vehicle wells 0%, positive control 100%. fluorescence response, % (no concentration beside the values). AID 651707;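 active = over 5% cells positive for green fluorescent reporter, or over 2% positive for both it and APC stain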
Each line names hits and unclear results; the compound was inactive in the other large screens (follow-up assays come after a bar, where shown).

CCO/C(=C/c1sc2ccc(OC)cc2[n+]1CCCS(=O)(=O)[O-])CC	none
Cc1cc(Cl)c(C)c(S(=O)(=O)N2CCN(C(=O)C3CCCO3)CC2)c1Cl (stereo unspecified)	Myeloid diff MLP active | Myeloid diff inactive | GFP autofluor inactive
Cc1ccc(C(C)C)c(OCC(=O)NNC(=O)Cn2[nH]c(=O)c3ccccc3c2=O)c1	none
COc1ccc(S(=O)(=O)N2CCN(C)CC2)cc1Br	none
CC(=O)c1c(C)oc(C)c1CSCc1ccc(C(=O)O)o1	none
COc1cccc(-c2cccc(NC(=O)C3CCN(CCCn4cccn4)CC3)c2)c1	none
CC(=O)c1ccc(NC(=O)c2ccccc2-c2ccccc2C(=O)O)cc1	none
CCOc1ccc(/C(O)=C2/C(=O)C(=O)N(c3nc(C)c(C)s3)C2c2ccco2)cc1 (stereo unspecified)	none | Myeloid diff inactive | GFP autofluor 9.0
Cn1c(NN)nc2c1c(=O)n(Cc1ccccc1)c(=O)n2C	none
NNC(=O)c1csc(-c2ccccc2)n1	Myeloid diff MLP active | Myeloid diff inactive | GFP autofluor inactive
Nc1ccc2c(c1)Cc1cc(N)c(Cl)cc1-2	none
COc1cc2c(cc1OC)CN(CC(=O)NC(=O)NCc1ccccc1)CC2	Myeloid diff MLP active | Myeloid diff inactive | GFP autofluor inactive
COC(=O)CSc1nnc(-c2ccc(S(=O)(=O)N3CCC(C)CC3)cc2)o1	none
Cc1sc(NC(=O)CSc2n[nH]c(N)n2)c(C#N)c1C	Myeloid diff MLP active | Myeloid diff inactive | GFP autofluor 16.3
O=C(Nc1ccc(S(=O)(=O)N2CCOCC2)cc1)c1ccc(Br)o1	none
CCOc1ccc(-n2c(C)c3c(C)nnc(C)c3c2C)cc1	none | Myeloid diff inactive | GFP autofluor 42
COc1ccc(N2CCN(Cc3nc4c(c(=O)n(C)c(=O)n4C)n3Cc3cccc(C)c3)CC2)cc1	none | Myeloid diff inactive | GFP autofluor inactive
CCOC(=O)CSc1nc(C)c2cccc(C)c2n1	none
COc1ccccc1CN(Cc1nc2ccccc2c(=O)[nH]1)C(=O)Nc1ccc(C)cc1	none | Myeloid diff active | GFP autofluor inactive
CCN(CC)C(=O)CSc1nc(-c2cccs2)cc(-c2cccs2)c1C#N	none
COc1ccc(COc2ccsc2C(=O)Nc2ccc(Cl)cc2)cc1	none | Myeloid diff inactive | GFP autofluor inactive
Nc1nnc(COc2ccc(Br)cc2Br)s1	none
Cc1cc(C)c(S(=O)(=O)NNC(=O)C2CCN(Cc3ccccc3)CC2)c(C)c1	none | Myeloid diff inactive | GFP autofluor 87
O=S(=O)(NCc1ccco1)c1ccc2c(c1)Cc1ccccc1-2	none | Myeloid diff inactive | GFP autofluor inactive
Cc1ccc2c(CN3CCCCC3)cc(=O)oc2c1C	none
Cc1nc2c(=O)[nH]n(C)c2nc1C	none
COCc1c(C(=O)OCC(=O)NCCc2ccc(S(N)(=O)=O)cc2)oc2ccccc12	none
CN(C(=O)c1cccc(NC(=O)Cc2ccc(NC(=O)C3CCN(C(=O)C4CCCCC4)CC3)cc2)c1)C1CCCCC1	none
O=C(CN1C(=O)/C(=C/c2ccc(C(F)(F)F)cc2)Sc2ccccc21)NCCCN1CCOCC1	none
CC(C)NC(=O)C1(C)CCCCN1Cc1ccc(OCc2ccccc2)cc1 (stereo unspecified)	none
CCC(C)NC(=S)Nc1ccc2nc(N3CCN(CC)CC3)cc(C)c2c1 (stereo unspecified)	Myeloid diff MLP active | Myeloid diff inactive | GFP autofluor inactive
Cc1ccc(C=Nc2ccccc2C#N)s1	none
CN(Cc1ccco1)c1ncnc2ccc(-c3ccc4c(ccn4C)c3)cc12	Myeloid diff MLP inconclusive
CCc1ccc(C)[n+](CC(=O)c2cccs2)c1	none
CN(CCOc1ccc(Cl)cc1)C(=O)c1cccc(S(=O)(=O)N2CCN(c3ccccc3)CC2)c1	none
CCCCOc1cccc(C2C(C(=O)c3ccc(C)o3)=C(O)C(=O)N2c2nnc(C)s2)c1 (stereo unspecified)	Myeloid diff MLP active | Myeloid diff inactive | GFP autofluor inactive
Cc1nn(-c2ccccc2)c(C)c1NC(=O)COc1cc(F)ccc1[N+](=O)[O-]	none
CCOC(=O)[C@]12CCCC=C1N(Cc1ccccc1)C(=O)[C@H](CC(=O)N1CCCCCC1)C2	none (no result: ABCB6 inh MLPCN)
COc1cccc(CNC(=O)C2CCCN(C(=O)c3ccc(Cl)cc3)C2)c1 (stereo unspecified)	none
CN(Cc1ccccc1)C(=O)[C@@H]1CCCN1C(=O)[C@@H]1CCCN1C(=O)c1ccccc1	none
Cc1nc2nc(C)c(NS(=O)(=O)c3ccc4c(c3)CCCC4)c(=O)n2[nH]1	none
Clc1cccc(CNc2ccn3nc(-c4ccc(OCc5ccccc5)cc4)cc3n2)c1	Myeloid diff MLP active | Myeloid diff inactive | GFP autofluor inactive
O=C(C1CCCCC1)N1C[C@@H](n2cc(-c3ccc(F)cc3)nn2)[C@H](O)C[C@@H]1c1ccccc1	none
Cc1ccc(S(=O)(=O)N2CCOCC2)cc1C(=O)Nc1nc2ccccc2[nH]1	none
CCN(CC)C(=O)C1=C(C)N(Cc2ccc(C(C)(C)C)cc2)C(=O)C(CC(=O)NCCCCc2ccccc2)C1 (stereo unspecified)	none
COc1cc(C(=O)OC(C)c2ccc(F)cc2)ccc1OCC(=O)N1CCOCC1 (stereo unspecified)	none
CC(C)(C)n1nnnc1C(c1ccccc1)N1CCN(c2ccccn2)CC1 (stereo unspecified)	none
COc1ccc(CCNC2CC(=O)N(CCc3ccc(OC)c(OC)c3)C2=O)cc1OC (stereo unspecified)	none
COc1ccc(N2CCN(c3nc4c(c(=O)n(C)c(=O)n4C)n3Cc3ccccc3)CC2)cc1	none
COc1ccccc1C(=O)Nc1ccc2c(c1)nc(CN1CCCCC1)n2C	none
CCNC(=O)c1cccc(NC(=O)CN2C(=O)NC3(CCCCC3)C2=O)c1	none
CCCCN1C(=O)c2ccc(C(=O)NC3(C)CCS(=O)(=O)C3)cc2C1=O (stereo unspecified)	Myeloid diff MLP active | Myeloid diff inactive | GFP autofluor inactive
Cc1csc(SCC(=O)Nc2ccc3[nH]c(=O)[nH]c3c2)n1	none
Cc1ccc(C(C(=O)NC2CCCC2)N(C(=O)Cc2cccs2)c2cccc(C)c2C)o1 (stereo unspecified)	none | Myeloid diff inactive | GFP autofluor inactive
O=S1(=O)N=C(N2CCN(Cc3ccc4c(c3)OCO4)CC2)c2ccccc21	none
CC1=C(C(=O)N2CCOCC2)CC(CC(=O)NC2CC2)C(=O)N1Cc1ccccc1 (stereo unspecified)	none
CCOC(=O)c1oc2ccc(Br)cc2c1COC(=O)C1=COCCO1	none
O=C(NCc1ccc(F)cc1F)[C@@H]1CCCN1C(=O)[C@@H]1CCCN1C(=O)c1cccs1	none
CC1CCC(NC(=O)CN2CCN(S(=O)(=O)c3ccc(Br)s3)CC2)CC1 (stereo unspecified)	none
Cc1cc(CCNC=O)c(C)c2c1oc1ccccc12	none
O=C(CSc1nc(C2CC2)nc2ccccc12)N1CCc2ccccc21	none
COc1cc2c(C(=O)NCCCOC(C)C)cn(CC(C)C)c(=O)c2cc1OC	none
O=C(COC(=O)c1ccccc1NC(=O)c1ccco1)NC1CC1	none
COc1cccc(CNC(=O)[C@@H](C)N2C(=O)N3CCc4c([nH]c5ccc(OC)cc45)C3(C)C2=O)c1 (stereo partly specified)	none
